The values that follow come from paper PMC8384837, “Expanding the binding specificity for RNA recognition by a PUF domain”.

What all share (experiment): yeast three-hybrid, YBZ-1, SC-Leu-His + 0.5 mM 3-AT, 4 days
Common to all, as to conditions: tags: N-Gal4 AD-HA kept; label: inside an RPR1-promoter hybrid RNA with tandem MS2 sites; ssRNA

For one test, the target named is PUM1 PUF domain R8-KHN (Homo sapiens, UniProt Q14671 828-1176, N1122K;Y1123H;Q1126N). In outline:
(§1)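 The interaction score is the log change in how often each variant appears, from input to selection. Frequencies came from PCR-amplified, Illumina-sequenced repeat regions of Pumilio-1 PUF domain libraries grown in strain YBZ-1 (LexA–MS2 coat fusion, HIS3 reporter) alongside matching RNA elements. Input plates were SC-Leu and selection plates were SC-Leu-His + 0.5 mM 3-AT, each for four days, and the log2 calculation used a pseudocount of 1 where a variant was absent.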

The target of a further test is PUM1 PUF domain R3-LSG (Homo sapiens, UniProt Q14671 828-1176, C935L;R936S;Q939G). In outline: as §1
PUM1 PUF domain R3-LSG, sequence (Q14671 828-1176 C935L/R936S/Q939G): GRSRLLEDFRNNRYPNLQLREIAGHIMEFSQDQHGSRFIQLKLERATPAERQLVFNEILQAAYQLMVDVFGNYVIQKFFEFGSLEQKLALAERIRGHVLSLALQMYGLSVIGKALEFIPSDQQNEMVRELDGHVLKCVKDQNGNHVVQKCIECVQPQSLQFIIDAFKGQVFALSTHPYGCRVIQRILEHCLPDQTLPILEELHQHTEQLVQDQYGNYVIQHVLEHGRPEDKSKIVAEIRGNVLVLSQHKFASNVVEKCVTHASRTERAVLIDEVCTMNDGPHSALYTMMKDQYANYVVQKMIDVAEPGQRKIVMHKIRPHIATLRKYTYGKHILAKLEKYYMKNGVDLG
A further test has as its target PUM1 PUF domain R3-LST (Homo sapiens, UniProt Q14671 828-1176, C935L;R936S;Q939T). The essentials: as §1
Another test concerns the target PUM1 PUF domain R3-IWR (Homo sapiens, UniProt Q14671 828-1176, C935I;R936W;Q939R). In outline:
as §1

Another test concerns the target PUM1 PUF domain R4-GPR (Homo sapiens, UniProt Q14671 828-1176, N971G;H972P;Q975R). The essentials:
as §1

Another test deals with PUM1 PUF domain R4-PHG (Homo sapiens, UniProt Q14671 828-1176, N971P;Q975G). The essentials:
as §1

For the next test, the target named is PUM1 PUF domain R4-NQQ (Homo sapiens, UniProt Q14671 828-1176, H972Q). In outline:
as §1

A further test deals with PUM1 PUF domain R5-RAS (Homo sapiens, UniProt Q14671 828-1176, C1007R;R1008A;Q1011S). In outline:
as §1

The next test has as its target PUM1 PUF domain R7-VSR (Homo sapiens, UniProt Q14671 828-1176, S1079V;N1080S;E1083R). In outline:
as §1

For another test, the target named is PUM1 PUF domain R8-NWF (Homo sapiens, UniProt Q14671 828-1176, Y1123W;Q1126F). The essentials: as §1
PUM1 PUF domain R8-NWF, sequence (Q14671 828-1176 Y1123W/Q1126F): as the sequence (Q14671 828-1176 C935L/R936S/Q939G) above, with L108C, S109R, G112Q, Y296W, Q299F counted along it
For a further test, the target named is PUM1 PUF domain R8-SYK (Homo sapiens, UniProt Q14671 828-1176, N1122S;Q1126K). In outline:
as §1

Another test concerns the target PUM1 PUF domain R8-PWQ (Homo sapiens, UniProt Q14671 828-1176, N1122P;Y1123W). The essentials: as §1
Another test addresses T1, PUM1 PUF domain R6-VWV (Homo sapiens, UniProt Q14671 828-1176, N1043V;Y1044W;Q1047V).
T1 sequence: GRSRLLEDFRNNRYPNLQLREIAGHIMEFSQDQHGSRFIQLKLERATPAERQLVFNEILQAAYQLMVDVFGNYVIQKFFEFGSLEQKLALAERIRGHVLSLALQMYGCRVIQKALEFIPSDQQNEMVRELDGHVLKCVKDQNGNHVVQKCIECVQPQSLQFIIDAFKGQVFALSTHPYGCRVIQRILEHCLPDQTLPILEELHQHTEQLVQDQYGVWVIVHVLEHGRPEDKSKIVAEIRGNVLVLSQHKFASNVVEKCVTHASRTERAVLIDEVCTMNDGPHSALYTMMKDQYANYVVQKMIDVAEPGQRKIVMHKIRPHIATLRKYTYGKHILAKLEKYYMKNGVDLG
In outline:
as §1

In another test the target is PUM1 PUF domain R4-DFG (Homo sapiens, UniProt Q14671 828-1176, N971D;H972F;Q975G). In outline:
as §1

The next test deals with PUM1 PUF domain R3-SPT (Homo sapiens, UniProt Q14671 828-1176, C935S;R936P;Q939T). The essentials:
as §1

The next test concerns the target PUM1 PUF domain R5-RRT (Homo sapiens, UniProt Q14671 828-1176, C1007R;Q1011T). In outline: as §1
Another test has as its target PUM1 PUF domain R5-KAN (Homo sapiens, UniProt Q14671 828-1176, C1007K;R1008A;Q1011N). The essentials:
as §1

The target in another test is PUM1 PUF domain R2-RQC (Homo sapiens, UniProt Q14671 828-1176, N899R;Y900Q;Q903C). The essentials: as §1
PUM1 PUF domain R2-RQC, sequence (Q14671 828-1176 N899R/Y900Q/Q903C): as the sequence (Q14671 828-1176 C935L/R936S/Q939G) above, with N72R, Y73Q, Q76C, L108C, S109R, G112Q counted along it
The next test deals with PUM1 PUF domain R3-RIA (Homo sapiens, UniProt Q14671 828-1176, C935R;R936I;Q939A). In outline: as §1
PUM1 PUF domain R3-RIA, sequence (Q14671 828-1176 C935R/R936I/Q939A): as the sequence (Q14671 828-1176 C935L/R936S/Q939G) above, with L108R, S109I, G112A counted along it
The next test concerns the target PUM1 PUF domain R1-KKS (Homo sapiens, UniProt Q14671 828-1176, S863K;R864K;Q867S). In outline:
as §1

PUM1 PUF domain R4-PHG, sequence (Q14671 828-1176 N971P/Q975G): as the sequence (Q14671 828-1176 C935L/R936S/Q939G) above, with L108C, S109R, G112Q, N144P, Q148G counted along it
PUM1 PUF domain R5-RRT, sequence (Q14671 828-1176 C1007R/Q1011T): as the sequence (Q14671 828-1176 C935L/R936S/Q939G) above, with L108C, S109R, G112Q, C180R, Q184T counted along it
PUM1 PUF domain R8-KHN, sequence (Q14671 828-1176 N1122K/Y1123H/Q1126N): as the sequence (Q14671 828-1176 C935L/R936S/Q939G) above, with L108C, S109R, G112Q, N295K, Y296H, Q299N counted along it
PUM1 PUF domain R3-IWR, sequence (Q14671 828-1176 C935I/R936W/Q939R): as the sequence (Q14671 828-1176 C935L/R936S/Q939G) above, with L108I, S109W, G112R counted along it
PUM1 PUF domain R3-LST, sequence (Q14671 828-1176 C935L/R936S/Q939T): as the sequence (Q14671 828-1176 C935L/R936S/Q939G) above, with G112T counted along it
PUM1 PUF domain R5-RAS, sequence (Q14671 828-1176 C1007R/R1008A/Q1011S): as the sequence (Q14671 828-1176 C935L/R936S/Q939G) above, with L108C, S109R, G112Q, C180R, R181A, Q184S counted along it
PUM1 PUF domain R5-KAN, sequence (Q14671 828-1176 C1007K/R1008A/Q1011N): as the sequence (Q14671 828-1176 C935L/R936S/Q939G) above, with L108C, S109R, G112Q, C180K, R181A, Q184N counted along it
PUM1 PUF domain R1-KKS, sequence (Q14671 828-1176 S863K/R864K/Q867S): as the sequence (Q14671 828-1176 C935L/R936S/Q939G) above, with S36K, R37K, Q40S, L108C, S109R, G112Q counted along it
PUM1 PUF domain R8-SYK, sequence (Q14671 828-1176 N1122S/Q1126K): as the sequence (Q14671 828-1176 C935L/R936S/Q939G) above, with L108C, S109R, G112Q, N295S, Q299K counted along it

On to “GGCUAGAACUAGUGGAUCCCCCGGCGCCCGGCGGCUCGAGCCCGGGUAAGGGUAAAUAGUCUGCAUGCCGCCGGGCGCCAUGCCUGCAGGUCGACUCUAGAAAACAUG”, for which the binding signal with PUM1 PUF domain R8-KHN was 2.46 log2 enrichment (interaction score).
As for “GGCUAGAACUAGUGGAUCCCCCGGCGCCCGGCGGCUCGAGCCCGGGUAAGUGUAAGUAGUCUGCAUGCCGCCGGGCGCCAUGCCUGCAGGUCGACUCUAGAAAACAUG”, the binding signal was 2.82 log2 enrichment (interaction score) with PUM1 PUF domain R3-LSG, 3.44 log2 enrichment (interaction score) with PUM1 PUF domain R3-LST and 4.57 log2 enrichment (interaction score) with PUM1 PUF domain R3-IWR.
On to “GGCUAGAACUAGUGGAUCCCCCGGCGCCCGGCGGCUCGAGCCCGGGUAAGUGUAUAUAGUCUGCAUGCCGCCGGGCGCCAUGCCUGCAGGUCGACUCUAGAAAACAUG”, for which the binding signal with PUM1 PUF domain R4-GPR is 0.87 log2 enrichment (interaction score); with PUM1 PUF domain R4-PHG, 4.99 log2 enrichment (interaction score); with PUM1 PUF domain R4-NQQ it was 2.71 log2 enrichment (interaction score).
As for “GGCUAGAACUAGUGGAUCCCCCGGCGCCCGGCGGCUCGAGCCCGGGUAAGUGUUAAUAGUCUGCAUGCCGCCGGGCGCCAUGCCUGCAGGUCGACUCUAGAAAACAUG”, in the test with PUM1 PUF domain R5-RAS, the binding signal is 3.24 log2 enrichment (interaction score).
As to “GGCUAGAACUAGUGGAUCCCCCGGCGCCCGGCGGCUCGAGCCCGGGUAAGUUUAAAUAGUCUGCAUGCCGCCGGGCGCCAUGCCUGCAGGUCGACUCUAGAAAACAUG”, the binding signal in the test with PUM1 PUF domain R7-VSR was 3.33 log2 enrichment (interaction score).
Turning to “GGCUAGAACUAGUGGAUCCCCCGGCGCCCGGCGGCUCGAGCCCGGGUAAGCGUAAAUAGUCUGCAUGCCGCCGGGCGCCAUGCCUGCAGGUCGACUCUAGAAAACAUG”, the binding signal is 2.16 log2 enrichment (interaction score) with PUM1 PUF domain R8-NWF, 4.29 log2 enrichment (interaction score) with PUM1 PUF domain R8-SYK and 5.43 log2 enrichment (interaction score) in the test with PUM1 PUF domain R8-KHN.
Take “GGCUAGAACUAGUGGAUCCCCCGGCGCCCGGCGGCUCGAGCCCGGGUAAGUGUAAAUAGUCUGCAUGCCGCCGGGCGCCAUGCCUGCAGGUCGACUCUAGAAAACAUG”: the binding signal was 3.79 log2 enrichment (interaction score) in the test with PUM1 PUF domain R8-PWQ; 4.7 log2 enrichment (interaction score) with PUM1 PUF domain R4-PHG; 1.13 log2 enrichment (interaction score) with PUM1 PUF domain R6-VWV; 5.83 log2 enrichment (interaction score) in the test with PUM1 PUF domain R4-DFG; 2.13 log2 enrichment (interaction score) with PUM1 PUF domain R3-SPT; 2.21 log2 enrichment (interaction score) in the test with PUM1 PUF domain R8-KHN. Also, the binding signal with PUM1 PUF domain R5-RRT is 0.94 log2 enrichment (interaction score); in the test with PUM1 PUF domain R3-IWR, 3.61 log2 enrichment (interaction score).
For “GGCUAGAACUAGUGGAUCCCCCGGCGCCCGGCGGCUCGAGCCCGGGUAAGUGUGAAUAGUCUGCAUGCCGCCGGGCGCCAUGCCUGCAGGUCGACUCUAGAAAACAUG”, in the test with PUM1 PUF domain R5-RRT, the binding signal is 1.02 log2 enrichment (interaction score).
In the case of “GGCUAGAACUAGUGGAUCCCCCGGCGCCCGGCGGCUCGAGCCCGGGUAAGUGUCAAUAGUCUGCAUGCCGCCGGGCGCCAUGCCUGCAGGUCGACUCUAGAAAACAUG”, the binding signal in the test with PUM1 PUF domain R5-KAN was 5.42 log2 enrichment (interaction score); with PUM1 PUF domain R5-RAS, 3.03 log2 enrichment (interaction score); in the test with PUM1 PUF domain R5-RRT it was 4.59 log2 enrichment (interaction score).
Turning to “GGCUAGAACUAGUGGAUCCCCCGGCGCCCGGCGGCUCGAGCCCGGGUAAGUGUAAAGAGUCUGCAUGCCGCCGGGCGCCAUGCCUGCAGGUCGACUCUAGAAAACAUG”, the binding signal with PUM1 PUF domain R2-RQC is 4.25 log2 enrichment (interaction score).
As for “GGCUAGAACUAGUGGAUCCCCCGGCGCCCGGCGGCUCGAGCCCGGGUAAGUGAAAAUAGUCUGCAUGCCGCCGGGCGCCAUGCCUGCAGGUCGACUCUAGAAAACAUG”, in the test with PUM1 PUF domain R6-VWV, the binding signal is 4.54 log2 enrichment (interaction score).
Consider “GGCUAGAACUAGUGGAUCCCCCGGCGCCCGGCGGCUCGAGCCCGGGUAAGUGUAAUUAGUCUGCAUGCCGCCGGGCGCCAUGCCUGCAGGUCGACUCUAGAAAACAUG”, for which the binding signal with PUM1 PUF domain R3-LSG was 1.48 log2 enrichment (interaction score); with PUM1 PUF domain R3-SPT it was 1.18 log2 enrichment (interaction score); in the test with PUM1 PUF domain R3-LST, 2.71 log2 enrichment (interaction score); with PUM1 PUF domain R3-RIA, 3.43 log2 enrichment (interaction score); with PUM1 PUF domain R3-IWR it was 3.7 log2 enrichment (interaction score).
Take “GGCUAGAACUAGUGGAUCCCCCGGCGCCCGGCGGCUCGAGCCCGGGUAAGUGUAAAUUGUCUGCAUGCCGCCGGGCGCCAUGCCUGCAGGUCGACUCUAGAAAACAUG”: the binding signal with PUM1 PUF domain R1-KKS was 5.1 log2 enrichment (interaction score).
For the sequence “GGCUAGAACUAGUGGAUCCCCCGGCGCCCGGCGGCUCGAGCCCGGGUAAGUGUACAUAGUCUGCAUGCCGCCGGGCGCCAUGCCUGCAGGUCGACUCUAGAAAACAUG”, the binding signal with PUM1 PUF domain R4-GPR was 2.58 log2 enrichment (interaction score); with PUM1 PUF domain R4-PHG, 4.15 log2 enrichment (interaction score); in the test with PUM1 PUF domain R4-DFG it was 2.96 log2 enrichment (interaction score).
